This passage reports Potency results from PubChem BioAssay (Tox21).

The structures appear in SMILES notation. Results filed as inconclusive are left out. Entries that show only a call come without a potency. The source made the active and inactive calls. Calls follow the shape of the dose curve; as a rule, active = well fitted inhibition curve with a large enough effect in the repeat runs; inconclusive = weak or mixed curves, or effect the other way; inactive = no such curve, though single readings can be large or run the other way.
Potency is read from the fitted curve at half-maximal effect.

The experiment can be described thus: qHTS assay to identify small molecule antagonists of the retinoic acid receptor (RAR) signaling pathway (AID 1159552; also: nearly all actives have a fitted effect of over 50% in size). The settings on record: C3RL4 RARE luciferase reporter, retinol-stimulated, 6 h; series mostly up to 92.4 µM. The method in brief:
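RARE-luc C3RL4 cells; cpds + 1 uM (final) retinol, 6 hr, 37 C/5% CO2; luciferase reagent, 30 min RT, luminescence readout. Inhibitors of retinol-driven signal scored.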
A general note: In qHTS, concentration-response curves come from the screen itself.
Regarding `O=[N+]([O-])c1ccc(F)c([N+](=O)[O-])c1`, the Potency result was “inactive”.

On to `Clc1cccc(SC2CCNCC2)n1`, for which the Potency entry is “inactive”.

`O=[N+]([O-])c1cc(C(F)(F)F)cc([N+](=O)[O-])c1Cl`: the Potency result is “inactive”.

`ClCCCCBr`: the Potency entry was “inactive”.

`O=S(=O)(O)C(F)(F)C(F)(F)C(F)(F)C(F)(F)F`: the Potency was 18.3 µM (active).

With `ClCC(Br)CBr` (centres undefined), the Potency entry is “inactive”.

Take `CC(Cl)C(C)Cl` (centres undefined): the Potency result was “inactive”.

As for `c1ccc(C2CC2)c(OCC2=NCCN2)c1`, the Potency entry is “inactive”.

Consider `CNC(C)Cc1ccccc1OC` (centres undefined), for which the Potency result was “inactive”.

On to `NC(=O)C(Cl)(Cl)Cl`, for which the Potency entry was “inactive”.

`Clc1cc(C(Cl)(Cl)Cl)cnc1Cl`: the Potency result was “inactive”.

Regarding `Nc1nc(N)nc(N)n1`, the Potency result is “inactive”.

On to `COc1cc(Cl)c(OC)cc1Cl`, for which the Potency entry is “inactive”.

With `CC(C)=CCOc1c2occc2cc2ccc(=O)oc12`, the Potency result was “inactive”.

Regarding `C=CCN1CC[C@]23c4c5ccc(O)c4O[C@H]2C(=O)CC[C@@]3(O)[C@H]1C5`, the Potency entry was “inactive”.

As for `N#Cc1ccc(Cl)cc1`, the Potency entry is “inactive”.

Turning to `CCC(Cl)CCl` (centres undefined), the Potency result is “inactive”.

On to `O=C(C(Cl)(Cl)Cl)C(Cl)(Cl)Cl`, for which the Potency result is “inactive”.

Consider `C=CCC1([C@H](C)CCC)C(=O)NC(=O)NC1=O`, for which the Potency result is “inactive”.

As for `Sc1ccccc1Cl`, the Potency result is “inactive”.

Consider `CC1(C)[C@H](C=C(Cl)Cl)[C@@H]1C(=O)O[C@@H](C#N)c1cccc(Oc2ccccc2)c1`, for which the Potency entry was “inactive”.

With `Brc1ccccc1`, the Potency result was “inactive”.

Consider `CCN(C)N=O`, for which the Potency entry is “inactive”.

Turning to `CC(c1ccc(O)cc1)(c1ccc(O)cc1)c1ccc(O)cc1`, the Potency was 61.1 µM (active).
